Each structure is given as a SMILES string. Compounds without any hit were thinned out: in the full panel of roughly 83,000, 20% have a hit.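 Plates (96-well) were seeded with cells, treated with compound at one concentration, and incubated for 48 hours before percent growth was determined.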 A number with no mark means an inactive call. Activity calls are given as the source filed them.

The test system of this assay is HCC-2998 colon. Description: NCI-60 one-dose screen, 48 h (100 = growth as untreated, 0 = no growth, -100 = all killed). The settings on record: 10 µM unless noted. As for the experimental part: Growth inhibition of the HCC-2998 human tumor cell line is measured as a screen for anti-cancer activity. Cells are grown in 96 well plates and exposed to the test compound for 48 hours. Compounds are tested at a single concentration, which is 10^-5 M for most compounds. The reported endpoint is percent growth (GI% or GIPRCNT), where numbers from 0 - 100% represent growth inhibition, and numbers from -100% - 0 represent cell death. For example, a value of 40 represents 60% growth inhibition. A value of 0 means no net growth occurred over the course of the experiment. A value of -40 indicates 40% of cells at the beginning of the experiment died by the end of the experiment. A value of -100 means all cells are dead at the end of the experiment.
NCI-60 Human Tumor Cell Lines Screen was performed using the standard one-dose NCI protocol, which is described in more detail at https://dtp.cancer.gov/discovery_development/nci-60/default.htm.
Compounds with GIPRCNT values below 10 were considered active. Activity score was based on GIPRCNT using the following formula: […]
Score is 0 for GIPRCNT values of 100 or above, 50 for GIPRCNT values of 0, and 100 for GIPRCNT values of -100.
Regarding `Cc1ccc(N(CC(=O)Nc2ccc(S(=O)(=O)NC3CCN(C)CC3)cc2)S(=O)(=O)c2ccc(Cl)cc2)cc1`, the growth is 30.4%.
As for `COc1ccc2c(c1)C/C(=C\c1cc(-c3cc(OC)c(OC)c(OC)c3)n[nH]1)C2=O`, the figure is 102%.
With `CCN(CC)CCCCCCNc1ccnc2cc(Cl)ccc12`, the growth was 107%.
As for `Cc1ccc(-c2nn(Cc3cn(-c4cc(C)nc5ccccc45)nn3)c3ncnc(N)c23)cc1`, the figure is 76.4%; as for `Oc1cccc2ccc(N/N=C/c3cc(CN4CCCCC4)c(O)c4ncccc34)nc12`, 5.61% (active).
As for `COC(=O)[C@]12CC[C@@H](C(/C=C/c3cccnc3)=N/O)[C@@H]1[C@H]1CC[C@@H]3[C@@]4(C)CC(=C/c5cccnc5)/C(=N/O)C(C)(C)[C@@H]4CC[C@@]3(C)[C@]1(C)CC2`, the figure is 45.9%.
As for `COC(=O)CCCCCn1c2ccccc2c2c3c(c4c5ccccc5[nH]c4c21)C(=O)N(O)C3=O`, the figure is 55.4%; as for `CC(C)(C)c1nc(-c2ccc(O)c(O)c2)cs1`, 86.1%; as for `COc1cc2c(cc1-c1c(C)noc1C)ncc1nc(C3CC3)n([C@H](C)COC(F)F)c12`, 57.3%.
Consider `C=C(C)[C@@H]1CC[C@]2(C)[C@H](CC=C3[C@@H]4CC(C)(C)CC[C@]4(C=O)CC[C@]32C)[C@@]1(C)CCCN`, for which the growth was 40.1%.
In the case of `Cn1cc(-c2csc(-c3cn(CCNC(=O)OC(C)(C)C)c4ccccc34)n2)c2cccnc21` it was 95.8%.
As for `CCc1ccccc1NC(=O)c1sc2nc3c(cc2c1N)CCCC3`, the figure is 78.9%.
Turning to `Clc1ccc2[nH]cc(-c3nc(-c4c[nH]c5ncccc45)cs3)c2c1`, the growth is 69.3%.
In the case of `COC(=O)[C@@H]1[C@H]2C[C@H]3c4[nH]c5cc(OC)ccc5c4CCN3C[C@@H]2C[C@H](OC(=O)/C=C/c2ccnc(OC)c2)[C@H]1OC` it was 105%; in that of `CC(=O)O[C@H]1CC[C@@]2(C)[C@@H](CC[C@@H]3[C@@H]2CC(=O)[C@@]2(C)[C@H]3C[C@@H](C3CCCC3=O)[C@@H]2C(C)=O)C1` (stereo not given in full), 107%; in that of `CC(C)/C=C/CC[C@](C)(O)[C@H]1CC[C@]2(C)[C@@H]1CC[C@@H]1[C@@]3(C)C/C(=C/c4cccc(C(F)(F)F)c4)C(=O)C(C)(C)[C@@H]3CC[C@]12C`, 104%.
In the case of `COc1cc2nc(Cl)nc(Nc3cccc(C(=O)/C=C/c4ccc(Cl)cc4)c3)c2cc1OC` it was 93.4%; in that of `CCN1CCN(C(=O)[C@]23CC[C@@H](C)[C@H](C)[C@H]2C2=CC[C@@H]4[C@@]5(C)C/C(=C/c6cccc(OC)c6OC)C(=O)C(C)(C)[C@@H]5CC[C@@]4(C)[C@]2(C)CC3)CC1`, 44.6%; in that of `O=C(/C=C\c1ccc2c(c1)OCO2)/C=C/c1ccc2c(c1)OCO2`, 41.4%.
In the case of `O=C(O)c1cccc2c1-c1ccc(Cl)cc1C2` it was 106%; in that of `Cc1ccc2c(c1)c1nc3cc(C)c(C)cc3nc1n2CCN(C)C`, 32.9%.
Consider `COc1cc(-c2cc(-c3nc4ccccc4[nH]3)[nH]n2)cc(OC)c1OC`, for which the growth is 71.4%.
In the case of `Cc1c(C)c2c(c(C)c1NC(=O)CCCCCCC(=O)O)CCC(C)(CCCC(C)CCCC(C)CCCC(C)C)O2` (stereo not given) it was 98.2%; in that of `O=C1c2cccc3cccc(c23)C(=O)N1CC#Cc1ccc2c3c(cccc13)C(=O)N(CCN1CCNCC1)C2=O`, 104%; in that of `CC(=O)N1N=C(c2ccc(C)cc2)CC1c1ccc(Oc2ccc(Br)cc2)cc1` (stereo not given), 96.9%.
Turning to `Nc1nc2c(c(=O)[nH]1)C(c1ccc3c(c1)OCO3)C=C(C(=O)O)N2` (stereo not given), the growth is 104%.
As for `CC1=NN(c2ccc(S(=O)(=O)O)cc2Cl)C(=O)C1`, the figure is 83.1%.
As for `Cc1ccc(Cc2cnc(NC(=O)/C=C/c3cccc(C)c3)s2)cc1`, the figure is 12.4%; as for `CC(C)(C)n1cc(-c2ccnc(NCCCNS(=O)(=O)c3ccc(Cl)cc3)c2)c(-c2cccc(F)c2)n1`, 63.4%.
In the case of `COc1ccc(-c2nc3ncccn3c2-c2nc3ccc(Br)cc3[nH]2)cc1` it was 97%; in that of `COc1ccc(-c2nc(Nc3ccc(-c4nc5ccccc5[nH]4)cc3)nc(N3CCOCC3)n2)cc1`, -19.8% (active); in that of `CN1CCN(CCOc2ccc(-c3cnc4c(-c5cccc(F)c5)cnn4c3)cc2)CC1`, 63.2%.
As to `COc1ccc2c(c1)c(-c1nc(-c3c[nH]c4ncccc34)cs1)cn2CCCN1CCCCC1`, the growth is 88.5%.
As for `Cn1c2c(c3ccc(Cl)cc31)-n1cccc1C2=O`, the figure is 101%; as for `CC1(C)C(=O)/C(=C\c2ccco2)C[C@]2(C)[C@H]3CC[C@@H]4[C@@H](C(=O)/C=C/c5ccco5)CC[C@@]4(C)[C@]3(C)CC[C@@H]12`, 108%; as for `NC1=NN=C2N(N)C(=O)c3cnn(-c4ccccc4)c3N2c2nc(-c3ccccc3)cc(-c3ccccc3)c21`, 107%.
In the case of `Nc1c2c(nc3ccc(Cl)cc13)CC(c1ccc(O)cc1)CC2=O` (stereo not given) it was 77.9%; in that of `Cn1cc(-c2csc(-c3cn(CCN)c4ccccc34)n2)c2cccnc21`, 65.3%.
Take `COc1cnc2c(c1)C(=O)c1c-2n(CCCNC2=NCCS2)c(=O)c2cc([N+](=O)[O-])ccc12`: the growth was -61.2% (active).
As for `COC1=C(Br)C(=O)C(OC)=C(Br)C1=O`, the figure is 114%.

Source of the values: PubChem BioAssay (NCI).
